CD11b adhes enh = enhancers of CD11b/CD18 adhesion to fibrinogen, primary screen, K562 cells, luminescence; Integrin beta-2 (Homo sapiens) + Integrin alpha-M (Homo sapiens), P05107+P11215; 93,000 compounds, 0.07% hits; ATPlite luminescence; activation, % at 10 µM;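 active means 10 µM primary screen giving 50% or more activity, confirmed by 40% or more on retest at that dose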
Target sequence (P05107 whole entry, looked up, other chains not shown): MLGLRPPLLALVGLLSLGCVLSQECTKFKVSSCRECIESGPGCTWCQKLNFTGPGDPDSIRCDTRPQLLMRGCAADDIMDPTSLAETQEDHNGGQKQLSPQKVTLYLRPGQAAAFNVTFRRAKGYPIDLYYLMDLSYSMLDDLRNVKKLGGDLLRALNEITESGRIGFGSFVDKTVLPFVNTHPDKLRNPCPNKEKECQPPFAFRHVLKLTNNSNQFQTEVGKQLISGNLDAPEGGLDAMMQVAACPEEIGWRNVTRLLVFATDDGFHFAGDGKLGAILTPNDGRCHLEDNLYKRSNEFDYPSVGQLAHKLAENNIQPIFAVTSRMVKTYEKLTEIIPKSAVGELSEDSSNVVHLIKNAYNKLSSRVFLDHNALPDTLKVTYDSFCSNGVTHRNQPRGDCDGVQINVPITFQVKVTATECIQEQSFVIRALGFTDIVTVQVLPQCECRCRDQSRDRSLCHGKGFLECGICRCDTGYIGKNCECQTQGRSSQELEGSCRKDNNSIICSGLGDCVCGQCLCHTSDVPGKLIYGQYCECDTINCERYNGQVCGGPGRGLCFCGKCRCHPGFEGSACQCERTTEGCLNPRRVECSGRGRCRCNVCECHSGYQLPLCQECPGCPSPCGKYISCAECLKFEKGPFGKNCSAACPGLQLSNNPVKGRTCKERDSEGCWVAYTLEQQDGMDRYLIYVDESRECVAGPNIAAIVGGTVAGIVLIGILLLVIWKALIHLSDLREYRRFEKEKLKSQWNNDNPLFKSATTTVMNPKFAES
PLK1 PBD inh = Plk1 polo box domain binding inhibitors, primary screen, biochemical, fluorescence polarization. AID 693, 2007. inhibition, %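 (tested at about 20 µM)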. Plk1 PBD phosphopeptide binding. 97,000 compounds, 0.13% hits; in the data active means inhibition above about 34%, passing the limit was not always enough
CD11b adhes inh = inhibitors of CD11b/CD18 adhesion to fibrinogen, primary screen, K562 cells, luminescence. inhibition, % at 10 µM. 93,000 compounds, 0.54% hits. ATPlite luminescence; Mn2+ added to activate the integrin;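 active means primary inhibition of 50% or more at 10 µM, then 40% or more on retest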
Calb biofilm kill = clotrimazole potentiators killing Candida biofilms, primary screen, with clotrimazole, Alamar Blue. AID 834, 2007. inhibition, % at 6 µM. C. albicans biofilm + clotrimazole. 85,000 compounds, 0.14% hits;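 active means inhibition above 20%; inactive means inhibition below 20%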;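 further: preformed 24 hr biofilms exposed to compound for 48 hr; 0% = biofilm without compound and 100% = blank killed by clotrimazole plus chlorhexidine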
PLK1 kinase inh = human PLK1 kinase inhibitors, primary screen, biochemical, TR-FRET | Serine/threonine-protein kinase PLK1 (Homo sapiens), P53350 | recombinant PLK1 kinase, TR-FRET peptide phosphorylation | inhibition, % at 10 µM | 97,000 compounds, 0.53% hits | AID 619, 2007;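 active means inhibition of 50% or more in the single-concentration screen; inactive means inhibition below 50%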;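 further: 0% = DMSO max control and 100% = H-89 dihydrochloride min control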
* marks the source's active call; other numbers are inactive results. The list is not random: actives were taken first. Their share in the collection is about 1.1%.

For N#Cc1c(-c2ccc(Cl)cc2)ccn2nc(C3CCCCC3)nc12 the results were CD11b adhes enh -1.0, PLK1 PBD inh 4.3, CD11b adhes inh -2.2, Calb biofilm kill -1.9 and PLK1 kinase inh -13.7.
COc1ccc(C(=O)NCC(c2cccnc2)N2CCN(c3ccccc3OC)CC2)cc1OC (stereo not given) was read as CD11b adhes enh 2.1, PLK1 PBD inh 6.1, CD11b adhes inh -6.2, Calb biofilm kill 23.9* and PLK1 kinase inh -1.6.
Screening c1ccc(Nc2ncnc3sc4c(c23)CCC4)cc1 returned PLK1 PBD inh 10.5 and PLK1 kinase inh -2.2.
For CCC(=O)Nc1nc2c(OC)ccc(OC)c2s1 the results were CD11b adhes enh 4.1, PLK1 PBD inh 11.5, CD11b adhes inh 5.9, Calb biofilm kill -0.5 and PLK1 kinase inh -13.2.
For COc1ccc(Nc2nc(N3CCCC3)c3ccccc3n2)cc1 the results were CD11b adhes enh -8.8, CD11b adhes inh 99.4 and Calb biofilm kill 5.9.
Screening CC1CN(Cc2nc3c(c(=O)[nH]c(=O)n3C)n2CC(N)=O)CC(C)O1 (stereo not given) returned CD11b adhes enh -1.9, PLK1 PBD inh 7.5, CD11b adhes inh -11.6, Calb biofilm kill 1.7 and PLK1 kinase inh 51.1*.
`COc1ccc(/C=c2/sc3n(c2=O)C(c2ccccc2OC)C2=C(N=3)c3ccccc3CC2)cc1O` (stereo not given) gave CD11b adhes enh 169.1*, PLK1 PBD inh -34.9, CD11b adhes inh -13.7 and PLK1 kinase inh -11.1.
`CCNC(=O)n1nccc1C(C)Oc1ccc(Cl)cc1` (stereo not given) gave PLK1 PBD inh 4.6 and PLK1 kinase inh -0.5.
Screening Cc1ccc2c(c1)c1c(n2CC(O)CNC(CO)(CO)CO)CCCC1 (stereo not given) returned CD11b adhes enh 0.0, PLK1 PBD inh 22.7, CD11b adhes inh -13.8, Calb biofilm kill 3.4 and PLK1 kinase inh 62.7*.
For CC/C(=N\OC(=O)c1ccc(OC(C)C)cc1)c1ccc(C)cc1 the results were CD11b adhes enh -6.8, PLK1 PBD inh -11.7, CD11b adhes inh 80.3* and PLK1 kinase inh -21.5.
For CC(C)c1nc2n[nH]c(N)c2c2c1CSC(C)(C)C2 the results were CD11b adhes enh 2.4, PLK1 PBD inh -13.8, CD11b adhes inh 1.5, Calb biofilm kill 0.2 and PLK1 kinase inh 58.9*.
Screening Cc1cccc(-c2cc(C(=O)NCc3ccccn3)c3ccccc3n2)c1 returned CD11b adhes enh 0.6 and CD11b adhes inh 12.2.
CCCN1C(=O)c2cc(C(=O)NC3CCCCCC3)ccc2C1O (stereo not given) was read as CD11b adhes enh 3.7, PLK1 PBD inh -10.0, CD11b adhes inh -6.9, Calb biofilm kill 12.6 and PLK1 kinase inh 4.7.
CC1C/C(=N/O)C(C)CN1 (stereo not given) was read as CD11b adhes enh 1.9, PLK1 PBD inh -2.1, CD11b adhes inh -16.0, Calb biofilm kill -5.7 and PLK1 kinase inh 53.1*.
O=C(O)CCC(=O)c1ccc2c(c1)OCCO2 was read as CD11b adhes enh -0.8, PLK1 PBD inh -32.8, CD11b adhes inh -8.6, Calb biofilm kill 6.8 and PLK1 kinase inh 65.6*.
`N#CCC(CNc1ncc(C(F)(F)F)cc1Cl)OC(=O)c1ccc(Cl)cc1Cl` (stereo not given) gave CD11b adhes enh 10.0, PLK1 PBD inh -18.9, CD11b adhes inh -4.2 and PLK1 kinase inh -10.8.
For Cc1ccc(C(=O)NCCn2cc(SCC(=O)Nc3cc(C)on3)c3ccccc32)cc1 the results were CD11b adhes enh -0.1, PLK1 PBD inh -2.5, CD11b adhes inh -8.8 and PLK1 kinase inh 61.8*.
Cc1ccc(/C=C/C(=O)C2C(=O)c3ccccc3C2=O)cc1 was read as CD11b adhes enh -11.8, PLK1 PBD inh -27.4, CD11b adhes inh 94.8* and PLK1 kinase inh 4.9.
O=C(NNC1=C(C(=O)C(F)(F)F)CCC1)c1cccc(O)c1 was read as PLK1 PBD inh -8.5, Calb biofilm kill 1.6 and PLK1 kinase inh -8.3.
O=C(Cn1ncc2c3ccccc3n(Cc3ccc(F)cc3)c2c1=O)N1CCN(c2ncccn2)CC1 was read as CD11b adhes enh 0.5, PLK1 PBD inh -5.4, CD11b adhes inh 8.2, Calb biofilm kill 6.5 and PLK1 kinase inh 4.7.

Screens from PubChem.
